Screening data as filed in PubChem BioAssay.
Compounds with a hit are over-represented: about 4% of the library has one in this group of screens.
BoNT-A LC inh2 – blocks Botulinum neurotoxin A light chain protease | multiplex microsphere protease substrate cleavage, flow cytometry | inhibition, % at 10 µM | 0.17% of 360,000 active; also: plate controls were buffer without enzyme for full effect and enzyme alone for no effect
MazEF act – increases E. coli MazEF RNase cleavage of RNA. 0.32% of 350,000 active. activation, % at 20 µM. P0AE70. FAM/BHQ RNA-DNA oligo cleavage fluorescence, 5 h; in the data active = activation above about 50%
Target sequence (P0AE70 whole entry, looked up): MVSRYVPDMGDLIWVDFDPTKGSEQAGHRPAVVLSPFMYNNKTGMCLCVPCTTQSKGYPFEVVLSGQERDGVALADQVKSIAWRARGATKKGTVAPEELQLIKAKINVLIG
DUSP3 inh – DUSP3 (human) phosphatase inhibition. P51452. inhibition, % at 13.3 µM. 0.52% of 290,000 active. recombinant VHR phosphatase, pNPP absorbance; in the data active = inhibition above about 50%
Target sequence (P51452 whole entry, looked up): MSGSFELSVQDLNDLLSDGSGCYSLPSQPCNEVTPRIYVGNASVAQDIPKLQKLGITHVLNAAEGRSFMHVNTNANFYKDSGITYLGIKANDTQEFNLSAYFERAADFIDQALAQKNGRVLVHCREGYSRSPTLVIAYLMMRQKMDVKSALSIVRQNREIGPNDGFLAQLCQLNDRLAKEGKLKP
Bead autofluor – compound fluorescence in toxin protease inhibitor counterscreen | AID 624483 | fluorescence intensity (test concentration not listed) | compound autofluorescence counterscreen, microsphere flow cytometry; stronger effect = higher value | 3.1% of 360,000 active; in the data active = fluorescence intensity above about 16000; inconclusive = no clear call, values can overlap the other calls
BoNT-F LC inh – inhibitors of Botulinum neurotoxin F light chain protease; Multiplex microsphere protease cleavage assay, flow cytometry; inhibition, % at 10 µM; 0.22% of 360,000 active; in the data active = inhibition above about 35%, passing the limit was not always enough; inconclusive = no clear call, values can overlap the other calls; also: plate controls were buffer without enzyme for full effect and enzyme alone for no effect
Anthrax LF inh2 – inhibitors of Bacillus anthracis lethal factor protease. P15917. inhibition, % at 10 µM. multiplex microsphere protease cleavage assay, LF. 0.12% of 360,000 active; also: plate controls were buffer without enzyme for full effect and enzyme alone for no effect
The depositor's hits bear a star; u = inconclusive; x = not tested or not shown. Rule as the data show it, unless noted: active = inhibition above about 30%; inconclusive = no clear call, values can overlap the other calls; inactive = below that.

SMILES | BoNT-A LC inh2 | MazEF act | DUSP3 inh | Bead autofluor | BoNT-F LC inh | Anthrax LF inh2
C=CCn1c(CNC(=O)c2cccs2)nnc1SCC(=O)Nc1ccc(C(=O)O)cc1 | u | 8 | -18 | 19549* | 0 | -5
CN(C)CCNC(=O)c1cccc(-c2cnc3c(NC=O)cc(-c4cccs4)cn23)c1 | 5 | x | x | 3714 | -38 | -8
CCN(CCO)c1nc(SC)nc2c1sc1nc(-c3ccco3)c3c(c12)CCC3 | x | 4 | 31 | x | x | x
C=CCSc1nc2c(cc1C#N)CCC2 | u | 1 | 12 | 21788* | 7 | -6
COc1ccc(C(C)=O)cc1COC(=O)c1cccc(N(C)C)c1 | 0 | -6 | 15 | 3334 | 39* | -4
Cc1cc(C)nc(Sc2ccc(C=O)cc2[N+](=O)[O-])n1 | -1 | 0 | 10 | 2969 | -5 | -2
O=C(O)c1ccc(NCc2ccc(Br)cc2)cc1 | 0 | 8 | 8 | 4126 | 2 | -2
COc1ccc(Nc2ccc(C(=O)O)cc2[N+](=O)[O-])cc1 | -1 | 0 | 26 | 2463 | -6 | -1
O=C(NCC1CCCO1)c1cc2n(n1)C(C(F)(F)F)CC(c1ccc(Br)cc1)N2 (stereo not drawn) | u | -5 | -1 | 20177* | 1 | 2
O=C(Nc1ccc(F)c(F)c1)c1cnc(-c2ccccc2)nc1-c1ccccc1 | u | 3 | 10 | u | u | u
CS(=O)(=O)N(Cc1ccccc1)c1ccc(C(=O)Nc2ccc(C(N)=O)cc2)cc1 | u | -9 | -18 | 3876 | u | -3
COc1ccc(C(=O)C[n+]2ccc3ccccc3c2C)cc1 | x | 5 | -6 | x | x | x
COc1ccc(C(=O)c2c(N)sc3c2CCN(C)C3)cc1 | 34* | -10 | 32 | 4611 | -51 | -7
COc1cccc(CNC(=O)C2CCC(CNS(=O)(=O)c3cccc4cccnc34)CC2)c1 (stereo not drawn) | 0 | 1 | 56* | 4840 | 0 | 0
COc1cc2c(cc1OC)C(C)N(C(=O)c1cc3ccccc3o1)CC2 (stereo not drawn) | 0 | 2 | 51* | 11338 | -1 | -4
COc1cc(NC(=O)COc2cc(O)c3c(c2)OC(C)(C)CC3=O)cc(OC)c1OC | 0 | 5 | 12 | 4737 | 2 | 2
COc1ccccc1C1NC(=O)NC(C)=C1C(=O)OC1CCCC(C)C1 (stereo not drawn) | -2 | 5 | 39 | 3693 | u | -11
CCN(CC)C(=O)OCc1c(-c2cccc(OC)c2)ncc2ccccc12 | 0 | 3 | x | 4250 | 4 | 2
Cc1csc(NC(=O)C2CCN(C(=O)c3ccccc3C)CC2)n1 | 0 | 4 | 8 | 4158 | 2 | -1
CCc1nnc(NC(=O)Cn2nc(-c3ccccc3OC)ccc2=O)s1 | u | 44 | 6 | 22524* | 1 | -3
Cc1ccccc1-n1c(=O)cc(N2CCc3ccccc3C2)[nH]c1=O | 8 | -9 | 6 | 19487* | 11 | -15
Cc1ccc2nc(N3CCN(S(=O)(=O)c4ccc5c(c4)OCCO5)CC3)c(C#N)cc2c1 | 14 | -28 | 21 | 10472 | 10 | 8
Nc1cc2c([N+](=O)[O-])cccc2o1 | 3 | 0 | 29 | 4579 | 38* | -4
COc1cc2c3nnc(-c4ccccc4)c-3cn(Cc3ccc(F)cc3)c2cc1OC | 10 | -21 | 10 | 2706 | -3 | 5
CCN(CC(=O)Nc1ccc2c(c1)OCCO2)Cc1cc(=O)oc2c(C)c(C)ccc12 | u | 8 | 6 | 20523* | 9 | -2
SMILES | BoNT-A LC inh2 | MazEF act | DUSP3 inh | Bead autofluor | BoNT-F LC inh | Anthrax LF inh2
O=C(O)CCN1C(=O)/C(=C\c2ccncc2)SC1=S | -1 | 5 | 10 | 4216 | -2 | 4
O=C(Nc1cccc(-c2nc3ncccc3o2)c1)c1sc2ccccc2c1Cl | 8 | 44 | 31 | 18637* | 8 | 0
COc1ccc(OC)c(NC(=O)c2nnn(CCc3ccccc3)c2N)c1 | 0 | 4 | -13 | 5303 | -5 | -5
CCc1ccc(OCC(=O)Nc2cc(S(=O)(=O)CC)ccc2O)cc1 | 4 | 9 | 12 | 17897* | 4 | 0
CSc1nc2c(c(-c3ccccc3)c1C#N)CCC2 | u | 6 | x | 21295* | 3 | 1
O=C(CCC(=O)OCc1ccc(C(=O)Oc2ccc(Cl)cc2)cc1)Nc1ccccc1 | 0 | -7 | 10 | 2169 | -12 | -2
NS(=O)(=O)c1ccc(CCNC(=O)c2ccccc2F)cc1 | -2 | -2 | 22 | 16685* | -6 | -1
COc1ccc(OCCCn2cc(/C=C3/C(=N)N4C=C(C)SC4=NC3=O)c3ccccc32)cc1 | 8 | 0 | 9 | 12019 | -27 | 2
O=C(O)C(c1ccccc1)N1C(=O)/C(=C\c2ccc(-c3ccccc3Cl)o2)SC1=S (stereo not drawn) | 41* | -338 | 4 | 3117 | 9 | 18
COc1ccccc1CNC(=O)c1cccs1 | -2 | -16 | -7 | 23731* | -2 | 2
CCn1cc(C(=O)OCC(=O)Nc2cccc(S(=O)(=O)N3CCOCC3)c2)c(=O)c2ccc(C)nc21 | u | -15 | 11 | 16363* | -1 | 0
N#C/C(=N\Nc1ccc(Br)cc1)C(=N)N1CCOCC1 | 0 | 4 | 11 | 4193 | 1 | 0
COCCCNC(=O)c1cn(CC(C)C)c(=O)c2c1c1ccccc1n2C | 0 | 0 | -17 | u | 34 | -7
Cc1nc2ncnn2c(N2CCN(C(c3ccccc3)c3ccccc3)CC2)c1C | 2 | -1 | 28 | 18747* | 0 | -1
CCO[C@@H]1OC(C(=O)N2CCOCC2)=C[C@H](c2cn(C(C)=O)c3ccccc23)[C@H]1CCCO | 1 | 4 | -15 | 4062 | 3 | 4
CNc1nc(-c2ccccc2)cc(C(F)(F)F)c1C#N | 1 | 400* | 17 | 2462 | 21 | 8
Cc1oc(-c2ccccc2F)nc1CSCC(=O)NCc1ccc2c(c1)OCO2 | 4 | 11 | 10 | 20539* | 4 | -10
Cn1cccc1/C=C1\SC(=O)N(c2ccc(O)cc2)C1=O | -2 | 262* | 3 | 9795 | -10 | 2
COc1ccc(-c2nnc(SCC3CCCO3)n2C)cc1 (stereo not drawn) | -1 | -1 | -13 | 4404 | -3 | -1
O=[N+]([O-])c1ccccc1CSc1nnc2ccccn12 | -1 | 8 | 14 | 3977 | 3 | -1
COc1cc(NC(=O)c2ccco2)c(OC)cc1NC(=O)CCC(=O)Nc1cc(C)cc(C)c1 | -3 | -3 | 17 | 20576* | -5 | -2
COCCNC(=O)c1onc(CSc2ccccc2)c1C(=O)O | 0 | 10 | 20 | 4025 | -3 | -3
O=C(CSc1nncs1)NCCNC(=O)CSc1nncs1 | u | 2 | x | 4418 | u | u
CCCn1c(=N)n(CC(O)COc2ccc(C)cc2)c2ccccc21 (stereo not drawn) | u | 23 | 12 | 4068 | u | -1
O=C1c2cccc3c([N+](=O)[O-])ccc(c23)C(=O)N1c1ccc(Cl)cn1 | 0 | -19 | 19 | 20167* | -2 | 1
Nn1c(Cc2cccc3ccccc23)nnc1SCc1c(F)cccc1Cl | 2 | 4 | -2 | 2017 | 27 | -1
